Records with an inconclusive call do not appear. Activity calls are given as the source filed them. Rule for the calls, unless noted: active = hit-call score of the fitted dose curve at least 0.9, where 1 is the maximum; inconclusive = response in the unintended direction; inactive = score below 0.9.

A word on the AC50: it is the concentration giving half of the maximal activity seen.

Sequence of Estrogen receptor beta (Homo sapiens) (Q92731 whole entry, looked up, the tested form may be a part): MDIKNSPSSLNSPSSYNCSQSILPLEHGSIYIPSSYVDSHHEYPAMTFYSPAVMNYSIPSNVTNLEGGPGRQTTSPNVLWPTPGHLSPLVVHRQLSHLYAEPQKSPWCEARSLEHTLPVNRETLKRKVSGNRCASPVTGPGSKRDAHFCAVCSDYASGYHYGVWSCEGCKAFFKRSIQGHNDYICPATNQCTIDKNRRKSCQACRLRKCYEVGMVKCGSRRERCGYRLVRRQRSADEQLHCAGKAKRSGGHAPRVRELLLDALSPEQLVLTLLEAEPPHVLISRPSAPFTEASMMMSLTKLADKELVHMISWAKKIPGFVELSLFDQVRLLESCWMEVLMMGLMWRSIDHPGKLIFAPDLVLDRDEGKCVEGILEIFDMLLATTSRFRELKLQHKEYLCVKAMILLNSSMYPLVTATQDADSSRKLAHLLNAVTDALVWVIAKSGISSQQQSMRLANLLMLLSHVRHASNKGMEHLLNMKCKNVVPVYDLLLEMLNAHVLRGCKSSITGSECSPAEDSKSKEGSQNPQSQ
Sequence of Estrogen receptor (Homo sapiens) (P03372 whole entry, looked up): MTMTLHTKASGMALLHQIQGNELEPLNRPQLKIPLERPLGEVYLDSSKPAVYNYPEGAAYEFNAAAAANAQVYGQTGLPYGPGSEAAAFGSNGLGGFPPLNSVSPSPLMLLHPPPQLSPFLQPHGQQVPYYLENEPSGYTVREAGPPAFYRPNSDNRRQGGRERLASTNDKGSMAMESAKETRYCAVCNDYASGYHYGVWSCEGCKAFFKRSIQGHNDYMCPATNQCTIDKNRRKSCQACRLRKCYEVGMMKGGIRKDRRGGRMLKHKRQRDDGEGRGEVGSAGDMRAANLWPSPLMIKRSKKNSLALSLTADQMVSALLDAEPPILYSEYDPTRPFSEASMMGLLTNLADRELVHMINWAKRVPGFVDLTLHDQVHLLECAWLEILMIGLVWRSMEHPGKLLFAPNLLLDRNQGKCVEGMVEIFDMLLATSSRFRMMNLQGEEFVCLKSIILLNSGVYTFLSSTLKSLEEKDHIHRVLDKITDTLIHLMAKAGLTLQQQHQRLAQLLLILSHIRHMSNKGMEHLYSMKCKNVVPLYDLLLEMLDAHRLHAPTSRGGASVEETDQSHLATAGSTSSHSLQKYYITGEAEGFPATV
Sequence of Agonist Androgen Response Element (ARE), AR (gene 367) (P10275 whole entry, looked up): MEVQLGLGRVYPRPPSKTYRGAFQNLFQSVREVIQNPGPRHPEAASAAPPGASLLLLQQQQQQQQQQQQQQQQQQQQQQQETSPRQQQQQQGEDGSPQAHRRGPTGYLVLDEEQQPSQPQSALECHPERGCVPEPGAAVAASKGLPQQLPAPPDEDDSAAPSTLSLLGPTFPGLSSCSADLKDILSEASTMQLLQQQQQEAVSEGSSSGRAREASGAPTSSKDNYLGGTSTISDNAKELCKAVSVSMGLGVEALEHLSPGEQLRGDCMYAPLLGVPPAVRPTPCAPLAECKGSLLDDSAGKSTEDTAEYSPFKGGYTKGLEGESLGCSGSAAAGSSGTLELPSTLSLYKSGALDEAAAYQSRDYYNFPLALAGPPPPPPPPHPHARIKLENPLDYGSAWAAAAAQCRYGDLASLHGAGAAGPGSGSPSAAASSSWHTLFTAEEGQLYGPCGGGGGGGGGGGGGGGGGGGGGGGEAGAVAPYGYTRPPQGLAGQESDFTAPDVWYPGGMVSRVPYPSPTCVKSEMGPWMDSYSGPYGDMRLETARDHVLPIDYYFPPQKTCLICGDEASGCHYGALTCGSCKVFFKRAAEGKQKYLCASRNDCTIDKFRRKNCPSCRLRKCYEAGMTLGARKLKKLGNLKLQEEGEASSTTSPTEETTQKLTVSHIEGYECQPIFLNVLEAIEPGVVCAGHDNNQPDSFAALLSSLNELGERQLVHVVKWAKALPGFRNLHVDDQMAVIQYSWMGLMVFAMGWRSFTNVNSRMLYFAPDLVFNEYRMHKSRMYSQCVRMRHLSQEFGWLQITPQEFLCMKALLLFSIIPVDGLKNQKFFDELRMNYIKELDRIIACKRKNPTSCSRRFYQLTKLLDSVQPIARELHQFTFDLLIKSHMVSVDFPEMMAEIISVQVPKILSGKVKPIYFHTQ

In one assay the target is Agonist Androgen Response Element (ARE), AR (gene 367) (UniProt P10275). The experiment in a line: OT_AR_ARELUC_AG_1440: Odyssey Thera (OT) 24-hour CHO-K1 Luciferase Assay for Agonist Androgen Response Element (ARE) (AID 2283379). The method, boiled down:
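CHO-K1 cells carrying an ARE-driven luciferase reporter were exposed to compounds for 24 h. Luminescence was then read after adding a D-luciferin/ATP mix, and activity was scored as a gain in signal over DMSO vehicle.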
Turning to `CCCCC/C=C\CCC=O`, the half-maximal activity concentration (AC50) was 1.31 µM (active).

Take `CC(C)c1ccc2c(C(C)C)cc(C(C)C)c(S(=O)(=O)O)c2c1`: the call was inactive.

`O=c1cc(-c2ccccc2)oc2ccccc12`: the compound was classed as inactive.

Consider `Oc1ccc(Cl)cc1Cc1cc(Cl)ccc1O`, for which the call was inactive.

The target of a further assay is Estrogen receptor beta (Homo sapiens) (UniProt Q92731). The experiment in a line: OT_ER_ERbERb_1440: Odyssey Thera (OT) 24-hour HEK293T Protein-Complementation Assay for Estrogen Receptor-beta/-beta Homodimer (AID 2283380).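 Note: scored as signal increase over DMSO baseline for both agonists and antagonists.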 An outline of the steps:
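HEK293T cells stably expressing ER beta LBD (aa 310-547) homodimer fragment-complementation reporter, dosed 24 h. Cells formaldehyde-fixed, Draq5-stained; gain in nuclear (agonist) or nuclear plus cytoplasmic (antagonist) fluorescence versus DMSO read by laser scanning cytometry.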
For `Cc1ccc(N/N=c2\c(=O)cc/c(=N/Nc3ccc(S(=O)(=O)O)cc3)c2=O)c(C)c1`, the result was inactive.

For `CC/C=C\C/C=C\C/C=C\CCCCCCCC(=O)O`, the call was inactive.

`CCCCC(CC)CCC(CC(C)C)OS(=O)(=O)O` (centres undefined): the outcome was inactive.

On to `CCCCCCCC[N+](C)(CCCCCCCC)CCCCCCCC`, for which the call was inactive.

In the case of `CCCCCCCCO[C@@H]1O[C@H](CO)[C@@H](O)[C@H](O)[C@H]1O`, the compound was classed as inactive.

As to `COC(=O)c1c(C)cc(O)c(C)c1O`, the AC50 was 56.4 µM (active).

Regarding `CC(=O)OC(C)C`, the concentration at half-maximal activity (AC50) is 25.9 µM (active).

Take `CCCCCCCC/C=C\CCCCCCCC(=O)OCCO`: the call was inactive.

As for `O=S1(=O)OC(c2ccc(O)cc2)(c2ccc(O)cc2)c2ccccc21`, the result was inactive.

In the case of `CCCCC/C=C\C/C=C\CCCCCCCC(=O)OC`, the compound was classed as inactive.

On to `O=c1cc(-c2ccccc2)oc2ccccc12`, for which the AC50 was 49.2 µM (active).

Take `Oc1ccc(Cl)cc1Cc1cc(Cl)ccc1O`: the AC50 was 11.9 µM (active).

On to `CCCCCCCCCCCCCOP(=O)(O)O`, for which the outcome was inactive.

As for `O=S(=O)(O)c1ccccc1C=Cc1ccc(-c2ccc(C=Cc3ccccc3S(=O)(=O)O)cc2)cc1`, the result was inactive.

Regarding `O=C(C(Cl)Cl)N1CCOC12CCCCC2`, the call was inactive.

For the compound `CN(C)c1ccc(C(=N)c2ccc(N(C)C)cc2)cc1`, the compound was called inactive.

As to `CCCCCCCC/C=C\CCCCCCCC(=O)O`, the call was inactive.

For `CC1=NN(c2cc(S(=O)(=O)O)ccc2Cl)C(=O)C1N=Nc1ccccc1` (centres undefined), the outcome was inactive.

In another assay the target is Estrogen receptor (Homo sapiens) (UniProt P03372). As to the kind of experiment: OT_ERa_GFPERaERE_0480: Odyssey Thera (OT) 8-hour HeLa Transcription Induction Assay for Estrogen Receptor (AID 2283381; active = hit-call score of the fitted dose curve at least 0.9, where 1 is the maximum; inactive = score below 0.9). An outline of the steps:
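Fluorescent reporter signal, imaged by microscopy and scored with image-analysis algorithms, was taken 8 h after chemical dosing of HeLa cells; activity was fitted upward relative to DMSO.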
For `Cc1ccc(N/N=c2\c(=O)cc/c(=N/Nc3ccc(S(=O)(=O)O)cc3)c2=O)c(C)c1`, the outcome was inactive.

For `CC/C=C\C/C=C\C/C=C\CCCCCCCC(=O)O`, the result was inactive.

On to `CCCCC(CC)CCC(CC(C)C)OS(=O)(=O)O` (centres undefined), for which the outcome was inactive.

As to `CCCCCCCC[N+](C)(CCCCCCCC)CCCCCCCC`, the result was inactive.

For `CCCCCCCCO[C@@H]1O[C@H](CO)[C@@H](O)[C@H](O)[C@H]1O`, the call was inactive.

On to `CCCCC/C=C\CCC=O`, for which the outcome was inactive.

For `COC(=O)c1c(C)cc(O)c(C)c1O`, the call was inactive.

As to `CC(=O)OC(C)C`, the AC50 was 69.2 µM (active).

For `CC(C)C1=CC2=CC[C@@H]3[C@](C)(CCC[C@@]3(C)C(=O)O)[C@H]2CC1`, the compound was called inactive.

As for `CC(C)c1ccc2c(C(C)C)cc(C(C)C)c(S(=O)(=O)O)c2c1`, the compound was called inactive.

Take `CCCCCCCC/C=C\CCCCCCCC(=O)OCCO`: the compound was classed as inactive.

`O=S1(=O)OC(c2ccc(O)cc2)(c2ccc(O)cc2)c2ccccc21`: the AC50 is 73 µM (active).

With `CCCCC/C=C\C/C=C\CCCCCCCC(=O)OC`, the outcome was inactive.

For the compound `O=c1cc(-c2ccccc2)oc2ccccc12`, the outcome was inactive.

With `CCN(CCC#N)c1ccc(N=Nc2c(Cl)cc([N+](=O)[O-])cc2Cl)cc1`, the call was inactive.

With `Oc1ccc(Cl)cc1Cc1cc(Cl)ccc1O`, the result was inactive.

Consider `CCCCCCCCCCCCCOP(=O)(O)O`, for which the result was inactive.

Regarding `O=S(=O)(O)c1ccccc1C=Cc1ccc(-c2ccc(C=Cc3ccccc3S(=O)(=O)O)cc2)cc1`, the compound was called inactive.

Take `O=C(C(Cl)Cl)N1CCOC12CCCCC2`: the outcome was inactive.

Consider `CN(C)c1ccc(C(=N)c2ccc(N(C)C)cc2)cc1`, for which the compound was classed as inactive.

With `CCCCCCCC/C=C\CCCCCCCC(=O)O`, the compound was called inactive.

For the compound `CCCCCCCCCCOS(=O)(=O)O`, the result was inactive.

Consider `C1CN(SSN2CCOCC2)CCO1`, for which the call was inactive.

Take `CC1=NN(c2cc(S(=O)(=O)O)ccc2Cl)C(=O)C1N=Nc1ccccc1` (centres undefined): the outcome was inactive.

Another assay has the same target. The experiment in a line: OT_ERa_GFPERaERE_0120: Odyssey Thera (OT) 2-hour HeLa Transcription Induction Assay for Estrogen Receptor (AID 2283382). The method, boiled down: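 HeLa, 384-well, 2 h chemical exposure; GFP reporter induction (ERE), fluorescence microscopy; high content image analysis; positive fitting direction vs DMSO.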
For `Cc1ccc(N/N=c2\c(=O)cc/c(=N/Nc3ccc(S(=O)(=O)O)cc3)c2=O)c(C)c1`, the outcome was inactive.

Turning to `CC/C=C\C/C=C\C/C=C\CCCCCCCC(=O)O`, the call was inactive.

In the case of `CCCCC(CC)CCC(CC(C)C)OS(=O)(=O)O` (centres undefined), the compound was called inactive.

In the case of `CCCCCCCC[N+](C)(CCCCCCCC)CCCCCCCC`, the AC50 is 12.4 µM (active).

For the compound `CCCCCCCCO[C@@H]1O[C@H](CO)[C@@H](O)[C@H](O)[C@H]1O`, the result was inactive.

For `CCCCC/C=C\CCC=O`, the result was inactive.

For `COC(=O)c1c(C)cc(O)c(C)c1O`, the result was inactive.

Regarding `CC(=O)OC(C)C`, the compound was classed as inactive.

With `CC(C)C1=CC2=CC[C@@H]3[C@](C)(CCC[C@@]3(C)C(=O)O)[C@H]2CC1`, the outcome was inactive.

Consider `CC(C)c1ccc2c(C(C)C)cc(C(C)C)c(S(=O)(=O)O)c2c1`, for which the compound was called inactive.

Take `CCCCCCCC/C=C\CCCCCCCC(=O)OCCO`: the result was inactive.

Take `O=S1(=O)OC(c2ccc(O)cc2)(c2ccc(O)cc2)c2ccccc21`: the compound was called inactive.

As for `CCCCC/C=C\C/C=C\CCCCCCCC(=O)OC`, the compound was classed as inactive.

For the compound `O=c1cc(-c2ccccc2)oc2ccccc12`, the compound was classed as inactive.

`CCN(CCC#N)c1ccc(N=Nc2c(Cl)cc([N+](=O)[O-])cc2Cl)cc1`: the compound was classed as inactive.

For the compound `Oc1ccc(Cl)cc1Cc1cc(Cl)ccc1O`, the compound was called inactive.

With `CCCCCCCCCCCCCOP(=O)(O)O`, the call was inactive.

Consider `O=C(C(Cl)Cl)N1CCOC12CCCCC2`, for which the compound was called inactive.

As to `CN(C)c1ccc(C(=N)c2ccc(N(C)C)cc2)cc1`, the compound was called inactive.

For `CCCCCCCC/C=C\CCCCCCCC(=O)O`, the compound was called inactive.

Regarding `CCCCCCCCCCOS(=O)(=O)O`, the compound was classed as inactive.

`C1CN(SSN2CCOCC2)CCO1`: the compound was classed as inactive.

On to `CC1=NN(c2cc(S(=O)(=O)O)ccc2Cl)C(=O)C1N=Nc1ccccc1` (centres undefined), for which the compound was classed as inactive.

The values above are taken from PubChem BioAssay (EPA / NIEHS).
